# From PMC7862700, “An all-to-all approach to the identification of sequence-specific readers for epigenetic DNA modifications on cytosine”
# Assays:
# Experiment in all cases: DAPPL (digital affinity profiling via proximity ligation, sequencing); 10 mM Tris-HCl pH 7.5, 50 mM NaCl, 1 mM DTT, 4% glycerol, room temperature, 30 min; GST-TFs on glutathione beads, 16-mer random dsDNA library, 0.1% formaldehyde crosslink after washing; high values mean tight binding
# [1] = molecular target: T1, FLI1 (Homo sapiens, UniProt Q01543 1-452); details: protein: recombinant; tags: N-terminal GST; dsDNA, one strand shown
# T1 sequence: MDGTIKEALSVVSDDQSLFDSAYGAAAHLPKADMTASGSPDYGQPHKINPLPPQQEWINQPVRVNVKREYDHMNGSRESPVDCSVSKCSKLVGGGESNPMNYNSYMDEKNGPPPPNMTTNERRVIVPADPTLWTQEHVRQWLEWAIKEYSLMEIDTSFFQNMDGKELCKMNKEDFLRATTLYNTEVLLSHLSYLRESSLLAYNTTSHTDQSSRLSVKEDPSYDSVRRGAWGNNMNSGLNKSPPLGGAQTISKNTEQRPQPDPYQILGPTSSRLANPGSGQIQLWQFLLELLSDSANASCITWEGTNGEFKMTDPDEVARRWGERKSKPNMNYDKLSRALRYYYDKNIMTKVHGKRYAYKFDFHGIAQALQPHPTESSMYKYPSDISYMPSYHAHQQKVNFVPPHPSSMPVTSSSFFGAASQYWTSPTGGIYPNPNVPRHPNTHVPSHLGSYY
# How it was run: (§1)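 Pools of DNA-barcoded human transcription factors, expressed in yeast as GST fusions on glutathione beads and combined with a tag-only sample, were incubated with 200 nmole of a 16-mer random double-stranded DNA library. Incubation took 30 min at room temperature in Tris/NaCl/DTT/glycerol buffer and was followed by washing, 0.1% formaldehyde crosslinking, proximity ligation (BsaI/T4 ligase, 1 h, 37 °C), PCR amplification and sequencing on an Illumina NextSeq500. Binding signal is the ratio of a hexamer's read frequency for a factor to its frequency for the tag-only sample.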
# [2] = molecular target: T2, ELK1 (Homo sapiens, UniProt P19419 1-428); details: protein: recombinant; tags: N-terminal GST; dsDNA, one strand shown
# T2 sequence: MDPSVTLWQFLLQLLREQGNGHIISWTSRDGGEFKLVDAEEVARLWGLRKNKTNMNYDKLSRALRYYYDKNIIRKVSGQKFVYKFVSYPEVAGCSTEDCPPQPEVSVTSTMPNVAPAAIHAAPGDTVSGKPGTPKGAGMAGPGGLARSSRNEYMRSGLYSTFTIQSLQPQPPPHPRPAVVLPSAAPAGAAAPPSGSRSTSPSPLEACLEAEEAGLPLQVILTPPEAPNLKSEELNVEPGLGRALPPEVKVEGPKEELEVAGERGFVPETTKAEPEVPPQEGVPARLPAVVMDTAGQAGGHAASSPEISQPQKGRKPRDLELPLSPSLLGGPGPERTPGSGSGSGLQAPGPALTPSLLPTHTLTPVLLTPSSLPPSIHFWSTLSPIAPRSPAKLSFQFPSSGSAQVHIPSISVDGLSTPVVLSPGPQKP
# How it was run: as §1
# [3] = molecular target: T3, GABPA (Homo sapiens, UniProt Q06546 1-454); details: protein: recombinant; tags: N-terminal GST; dsDNA, one strand shown
# T3 sequence: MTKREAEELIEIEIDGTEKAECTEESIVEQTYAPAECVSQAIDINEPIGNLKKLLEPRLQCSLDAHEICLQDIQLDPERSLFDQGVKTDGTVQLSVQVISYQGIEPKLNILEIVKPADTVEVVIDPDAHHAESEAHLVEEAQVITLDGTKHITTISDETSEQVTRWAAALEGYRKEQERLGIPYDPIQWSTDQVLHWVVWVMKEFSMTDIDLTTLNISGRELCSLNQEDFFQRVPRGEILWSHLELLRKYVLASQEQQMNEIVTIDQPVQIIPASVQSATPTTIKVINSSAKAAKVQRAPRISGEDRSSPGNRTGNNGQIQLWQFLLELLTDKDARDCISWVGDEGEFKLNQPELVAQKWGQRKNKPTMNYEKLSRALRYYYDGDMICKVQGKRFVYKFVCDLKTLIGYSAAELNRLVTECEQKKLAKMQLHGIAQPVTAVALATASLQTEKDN
# How it was run: as §1
# [4] = molecular target: T4, ERG (Homo sapiens, UniProt P11308 1-479); details: protein: recombinant; tags: N-terminal GST; dsDNA, one strand shown
# T4 sequence: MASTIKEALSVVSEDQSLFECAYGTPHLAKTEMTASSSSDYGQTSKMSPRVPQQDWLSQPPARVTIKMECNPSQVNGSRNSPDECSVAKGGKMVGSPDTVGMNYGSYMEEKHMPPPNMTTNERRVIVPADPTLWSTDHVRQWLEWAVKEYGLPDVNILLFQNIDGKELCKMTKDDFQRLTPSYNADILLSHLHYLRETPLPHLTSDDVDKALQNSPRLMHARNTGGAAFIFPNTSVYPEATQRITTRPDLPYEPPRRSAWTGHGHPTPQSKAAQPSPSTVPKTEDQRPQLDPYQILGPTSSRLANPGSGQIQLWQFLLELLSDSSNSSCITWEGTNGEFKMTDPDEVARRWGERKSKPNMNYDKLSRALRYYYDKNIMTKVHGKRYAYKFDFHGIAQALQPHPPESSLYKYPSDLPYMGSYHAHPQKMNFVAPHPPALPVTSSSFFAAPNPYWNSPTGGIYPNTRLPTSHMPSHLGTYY
# How it was run: as §1
# [5] = molecular target: ELF1 (Homo sapiens, UniProt P32519 1-619); details: protein: recombinant; tags: N-terminal GST; dsDNA, one strand shown
# Chain of ELF1 (P32519 whole entry): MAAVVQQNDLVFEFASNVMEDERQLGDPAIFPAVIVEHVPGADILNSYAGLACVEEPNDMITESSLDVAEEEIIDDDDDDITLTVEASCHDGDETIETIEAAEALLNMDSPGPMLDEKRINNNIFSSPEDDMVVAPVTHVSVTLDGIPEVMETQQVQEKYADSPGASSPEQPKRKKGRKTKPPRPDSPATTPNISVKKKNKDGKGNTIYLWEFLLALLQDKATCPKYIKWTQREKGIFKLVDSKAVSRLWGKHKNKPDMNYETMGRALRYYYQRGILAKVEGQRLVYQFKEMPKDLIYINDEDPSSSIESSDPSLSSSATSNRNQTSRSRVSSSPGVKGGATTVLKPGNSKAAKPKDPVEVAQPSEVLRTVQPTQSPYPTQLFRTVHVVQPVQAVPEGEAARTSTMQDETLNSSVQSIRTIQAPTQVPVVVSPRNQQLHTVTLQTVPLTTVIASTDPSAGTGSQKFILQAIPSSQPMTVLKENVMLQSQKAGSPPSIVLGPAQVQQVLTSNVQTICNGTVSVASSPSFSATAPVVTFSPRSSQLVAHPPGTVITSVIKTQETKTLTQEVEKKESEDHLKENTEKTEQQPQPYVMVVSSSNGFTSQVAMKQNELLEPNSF
# How it was run: as §1
# [6] = molecular target: T5, EHF (Homo sapiens, UniProt Q9NZC4 1-300); details: protein: recombinant; tags: N-terminal GST; dsDNA, one strand shown
# T5 sequence: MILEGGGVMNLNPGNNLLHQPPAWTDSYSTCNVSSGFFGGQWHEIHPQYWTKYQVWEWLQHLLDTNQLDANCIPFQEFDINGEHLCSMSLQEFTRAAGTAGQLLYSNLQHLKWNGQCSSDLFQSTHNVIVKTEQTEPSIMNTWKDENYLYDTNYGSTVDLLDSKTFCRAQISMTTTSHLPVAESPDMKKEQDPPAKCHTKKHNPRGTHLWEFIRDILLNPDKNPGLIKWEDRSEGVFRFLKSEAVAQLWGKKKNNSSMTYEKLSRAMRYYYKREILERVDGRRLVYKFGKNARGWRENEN
# How it was run: as §1
# [7] = molecular target: SPI1 (Homo sapiens, UniProt P17947 1-270); details: protein: recombinant; tags: N-terminal GST; dsDNA, one strand shown
# How it was run: as §1
# [8] = molecular target: SPIB (Homo sapiens, UniProt Q01892 1-262); details: protein: recombinant; tags: N-terminal GST; dsDNA, one strand shown
# Chain of SPIB (Q01892 whole entry): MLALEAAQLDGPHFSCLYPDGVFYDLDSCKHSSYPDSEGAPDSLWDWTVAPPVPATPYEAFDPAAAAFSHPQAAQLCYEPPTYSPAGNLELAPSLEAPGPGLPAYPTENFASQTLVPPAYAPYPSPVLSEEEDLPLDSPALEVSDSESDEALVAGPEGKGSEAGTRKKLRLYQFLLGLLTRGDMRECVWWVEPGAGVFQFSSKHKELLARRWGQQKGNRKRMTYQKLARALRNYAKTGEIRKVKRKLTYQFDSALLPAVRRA
# How it was run: as §1
# [9] = molecular target: T6, ELK3 (Homo sapiens, UniProt P41970 1-407); details: protein: recombinant; tags: N-terminal GST; dsDNA, one strand shown
# T6 sequence: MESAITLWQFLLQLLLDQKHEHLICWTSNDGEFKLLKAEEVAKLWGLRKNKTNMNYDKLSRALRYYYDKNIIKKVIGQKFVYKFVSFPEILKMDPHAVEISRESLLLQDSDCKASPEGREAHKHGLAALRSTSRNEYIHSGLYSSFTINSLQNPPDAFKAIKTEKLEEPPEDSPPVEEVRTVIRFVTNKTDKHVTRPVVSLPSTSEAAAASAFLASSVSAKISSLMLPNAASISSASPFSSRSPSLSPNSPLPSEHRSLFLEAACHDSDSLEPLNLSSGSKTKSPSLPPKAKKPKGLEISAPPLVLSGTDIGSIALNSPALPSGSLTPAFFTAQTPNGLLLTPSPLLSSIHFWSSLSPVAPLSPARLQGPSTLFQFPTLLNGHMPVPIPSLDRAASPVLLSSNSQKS
# How it was run: as §1
# [10] = molecular target: T7, FEV (Homo sapiens, UniProt Q99581 1-238); details: protein: recombinant; tags: N-terminal GST; dsDNA, one strand shown
# T7 sequence: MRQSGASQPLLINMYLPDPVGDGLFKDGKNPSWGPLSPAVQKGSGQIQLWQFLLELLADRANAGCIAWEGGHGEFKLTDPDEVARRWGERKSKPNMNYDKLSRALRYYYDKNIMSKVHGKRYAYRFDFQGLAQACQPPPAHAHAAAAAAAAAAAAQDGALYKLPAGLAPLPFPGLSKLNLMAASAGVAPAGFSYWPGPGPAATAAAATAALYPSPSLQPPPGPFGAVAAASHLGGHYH
# How it was run: as §1
# [11] = molecular target: ETV5 (Homo sapiens, UniProt P41161 1-510); details: protein: recombinant; tags: N-terminal GST; dsDNA, one strand shown
# Chain of ETV5 (P41161 whole entry): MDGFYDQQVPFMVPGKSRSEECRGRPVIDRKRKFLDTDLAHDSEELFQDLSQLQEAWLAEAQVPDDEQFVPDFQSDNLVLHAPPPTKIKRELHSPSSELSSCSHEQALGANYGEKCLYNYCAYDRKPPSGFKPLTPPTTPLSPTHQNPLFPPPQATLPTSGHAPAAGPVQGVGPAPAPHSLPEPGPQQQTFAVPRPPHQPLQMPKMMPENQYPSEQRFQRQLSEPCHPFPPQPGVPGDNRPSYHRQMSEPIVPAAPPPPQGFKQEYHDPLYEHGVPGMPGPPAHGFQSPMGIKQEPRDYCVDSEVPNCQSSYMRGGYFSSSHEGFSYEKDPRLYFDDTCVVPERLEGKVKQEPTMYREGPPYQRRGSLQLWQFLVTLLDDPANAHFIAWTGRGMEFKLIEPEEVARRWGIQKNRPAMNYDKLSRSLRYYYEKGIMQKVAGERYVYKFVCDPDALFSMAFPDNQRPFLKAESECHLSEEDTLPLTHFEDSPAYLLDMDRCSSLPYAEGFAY
# How it was run: as §1
# [12] = molecular target: HSF1 (Homo sapiens, UniProt Q00613 1-529); details: protein: recombinant; tags: N-terminal GST; chain copies: 3; dsDNA, one strand shown
# Chain of HSF1 (Q00613 whole entry): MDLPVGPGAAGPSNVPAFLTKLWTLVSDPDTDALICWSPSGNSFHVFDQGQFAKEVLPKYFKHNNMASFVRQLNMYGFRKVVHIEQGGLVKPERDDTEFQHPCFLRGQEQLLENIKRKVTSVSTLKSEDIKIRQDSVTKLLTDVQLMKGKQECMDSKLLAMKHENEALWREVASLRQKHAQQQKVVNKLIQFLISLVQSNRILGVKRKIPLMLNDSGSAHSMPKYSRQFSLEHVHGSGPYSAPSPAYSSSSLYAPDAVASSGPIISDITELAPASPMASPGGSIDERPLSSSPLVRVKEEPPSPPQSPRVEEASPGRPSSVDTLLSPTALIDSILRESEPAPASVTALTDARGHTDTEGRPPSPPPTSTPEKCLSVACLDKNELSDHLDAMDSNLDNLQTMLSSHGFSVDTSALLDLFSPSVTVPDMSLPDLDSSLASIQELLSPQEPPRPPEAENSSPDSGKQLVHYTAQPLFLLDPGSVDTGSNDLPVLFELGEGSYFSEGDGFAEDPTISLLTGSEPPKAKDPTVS
# How it was run: as §1
# [13] = molecular target: T8, SPIC (Homo sapiens, UniProt Q8N5J4 1-248); details: protein: recombinant; tags: N-terminal GST; dsDNA, one strand shown
# T8 sequence: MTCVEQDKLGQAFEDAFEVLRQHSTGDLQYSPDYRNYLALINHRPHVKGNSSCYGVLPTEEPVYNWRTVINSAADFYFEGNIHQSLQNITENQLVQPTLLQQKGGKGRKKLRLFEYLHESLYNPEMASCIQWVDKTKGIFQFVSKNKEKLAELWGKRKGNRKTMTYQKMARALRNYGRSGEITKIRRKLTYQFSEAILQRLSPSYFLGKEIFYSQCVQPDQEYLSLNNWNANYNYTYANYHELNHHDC
# How it was run: as §1
# [14] = molecular target: ELF4 (Homo sapiens, UniProt Q99607 1-663); details: protein: recombinant; tags: N-terminal GST; dsDNA, one strand shown
# Chain of ELF4 (Q99607 whole entry): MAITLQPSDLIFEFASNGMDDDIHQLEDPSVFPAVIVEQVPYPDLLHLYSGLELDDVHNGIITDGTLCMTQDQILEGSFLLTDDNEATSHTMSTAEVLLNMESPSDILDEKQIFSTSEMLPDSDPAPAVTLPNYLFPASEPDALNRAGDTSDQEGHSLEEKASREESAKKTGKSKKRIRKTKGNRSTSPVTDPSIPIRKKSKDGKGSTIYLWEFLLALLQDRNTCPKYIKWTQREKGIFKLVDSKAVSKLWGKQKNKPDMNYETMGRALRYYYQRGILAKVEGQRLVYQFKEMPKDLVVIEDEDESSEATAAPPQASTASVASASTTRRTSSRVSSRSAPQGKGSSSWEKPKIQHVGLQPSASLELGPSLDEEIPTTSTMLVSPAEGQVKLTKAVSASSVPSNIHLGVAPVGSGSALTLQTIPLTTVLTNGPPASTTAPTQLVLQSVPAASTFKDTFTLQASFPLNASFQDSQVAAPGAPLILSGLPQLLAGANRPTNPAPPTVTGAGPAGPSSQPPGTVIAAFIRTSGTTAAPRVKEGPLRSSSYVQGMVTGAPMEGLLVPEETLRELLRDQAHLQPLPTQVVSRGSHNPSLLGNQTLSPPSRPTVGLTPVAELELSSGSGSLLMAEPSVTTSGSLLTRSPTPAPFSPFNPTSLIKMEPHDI
# How it was run: as §1
# [15] = molecular target: T9, ELK4 (Homo sapiens, UniProt P28324-2 1-405); details: protein: recombinant; tags: N-terminal GST; dsDNA, one strand shown
# T9 sequence: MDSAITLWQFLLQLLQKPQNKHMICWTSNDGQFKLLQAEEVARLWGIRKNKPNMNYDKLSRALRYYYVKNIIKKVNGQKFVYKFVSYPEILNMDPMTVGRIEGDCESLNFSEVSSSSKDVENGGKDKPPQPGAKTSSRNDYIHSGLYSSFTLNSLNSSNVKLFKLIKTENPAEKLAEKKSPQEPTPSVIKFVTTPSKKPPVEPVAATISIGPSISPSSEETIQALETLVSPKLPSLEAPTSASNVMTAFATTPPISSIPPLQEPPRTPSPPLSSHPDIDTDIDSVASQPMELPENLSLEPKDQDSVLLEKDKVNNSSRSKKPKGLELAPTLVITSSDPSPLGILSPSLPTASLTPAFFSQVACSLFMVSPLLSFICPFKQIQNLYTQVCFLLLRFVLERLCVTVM
# How it was run: as §1
# [16] = molecular target: T10, ETV2 (Homo sapiens, UniProt O00321 1-342); details: protein: recombinant; tags: N-terminal GST; dsDNA, one strand shown
# T10 sequence: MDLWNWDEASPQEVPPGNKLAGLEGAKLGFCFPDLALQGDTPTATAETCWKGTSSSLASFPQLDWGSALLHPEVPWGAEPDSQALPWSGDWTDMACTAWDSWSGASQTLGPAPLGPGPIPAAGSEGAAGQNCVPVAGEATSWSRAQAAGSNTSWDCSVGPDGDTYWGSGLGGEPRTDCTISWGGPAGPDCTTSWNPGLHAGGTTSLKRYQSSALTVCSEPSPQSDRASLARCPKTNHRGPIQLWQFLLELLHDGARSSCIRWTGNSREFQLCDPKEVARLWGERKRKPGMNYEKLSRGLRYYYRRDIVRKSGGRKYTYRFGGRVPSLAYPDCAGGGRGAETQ
# How it was run: as §1
# [17] = molecular target: T11, ELF3 (Homo sapiens, UniProt P78545 1-371); details: protein: recombinant; tags: N-terminal GST; dsDNA, one strand shown
# T11 sequence: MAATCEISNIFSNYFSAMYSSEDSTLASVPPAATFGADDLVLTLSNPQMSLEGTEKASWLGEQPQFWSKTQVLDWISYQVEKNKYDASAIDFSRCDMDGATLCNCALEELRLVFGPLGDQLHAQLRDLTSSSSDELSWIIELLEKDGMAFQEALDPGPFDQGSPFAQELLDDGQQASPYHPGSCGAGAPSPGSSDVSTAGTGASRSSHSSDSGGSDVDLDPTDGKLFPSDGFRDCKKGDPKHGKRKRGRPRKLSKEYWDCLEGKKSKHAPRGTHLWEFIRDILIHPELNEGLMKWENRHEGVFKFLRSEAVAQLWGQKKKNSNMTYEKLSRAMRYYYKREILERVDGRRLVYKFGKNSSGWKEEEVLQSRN
# How it was run: as §1
# [18] = molecular target: CRX (Homo sapiens, UniProt O43186 1-299); details: protein: recombinant; tags: N-terminal GST; dsDNA, one strand shown
# Chain of CRX (O43186 whole entry): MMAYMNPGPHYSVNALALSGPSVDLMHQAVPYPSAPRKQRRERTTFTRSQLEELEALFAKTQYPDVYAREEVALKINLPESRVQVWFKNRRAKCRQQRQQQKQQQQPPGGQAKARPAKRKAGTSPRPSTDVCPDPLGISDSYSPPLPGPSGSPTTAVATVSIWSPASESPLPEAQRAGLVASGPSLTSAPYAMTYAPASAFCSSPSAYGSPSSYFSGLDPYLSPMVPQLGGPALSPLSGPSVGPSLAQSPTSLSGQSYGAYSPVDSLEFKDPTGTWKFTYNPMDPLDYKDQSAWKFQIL
# How it was run: as §1
# [19] = molecular target: ETV1 (Homo sapiens, UniProt P50549 1-477); details: protein: recombinant; tags: N-terminal GST; dsDNA, one strand shown
# Chain of ETV1 (P50549 whole entry): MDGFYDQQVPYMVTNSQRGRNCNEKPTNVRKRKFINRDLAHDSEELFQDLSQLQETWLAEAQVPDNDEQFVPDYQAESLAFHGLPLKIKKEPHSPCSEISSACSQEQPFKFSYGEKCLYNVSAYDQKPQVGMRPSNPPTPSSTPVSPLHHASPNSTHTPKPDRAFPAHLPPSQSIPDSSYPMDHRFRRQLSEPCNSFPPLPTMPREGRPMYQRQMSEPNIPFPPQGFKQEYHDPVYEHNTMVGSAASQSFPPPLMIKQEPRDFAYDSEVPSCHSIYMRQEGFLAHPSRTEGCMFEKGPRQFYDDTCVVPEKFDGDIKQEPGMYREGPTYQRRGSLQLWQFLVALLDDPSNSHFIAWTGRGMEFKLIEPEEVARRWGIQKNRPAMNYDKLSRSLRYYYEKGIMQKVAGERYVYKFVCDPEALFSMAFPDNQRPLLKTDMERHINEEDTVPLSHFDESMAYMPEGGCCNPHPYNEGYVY
# How it was run: as §1
sequence,measurement,setting,value
CTTCCA,binding signal,[1],"1.5 fold enrichment (6-mer frequency, TF over GST control)"
same,binding signal,[2],"1.42 fold enrichment (6-mer frequency, TF over GST control)"
same,binding signal,[3],"1.34 fold enrichment (6-mer frequency, TF over GST control)"
same,binding signal,[4],"1.47 fold enrichment (6-mer frequency, TF over GST control)"
same,binding signal,[5],"1.39 fold enrichment (6-mer frequency, TF over GST control)"
same,binding signal,[6],"1.53 fold enrichment (6-mer frequency, TF over GST control)"
same,binding signal,[7],"1.44 fold enrichment (6-mer frequency, TF over GST control)"
same,binding signal,[8],"1.51 fold enrichment (6-mer frequency, TF over GST control)"
same,binding signal,[9],"1.58 fold enrichment (6-mer frequency, TF over GST control)"
same,binding signal,[10],"1.43 fold enrichment (6-mer frequency, TF over GST control)"
same,binding signal,[11],"1.46 fold enrichment (6-mer frequency, TF over GST control)"
same,binding signal,[12],"2.18 fold enrichment (6-mer frequency, TF over GST control)"
same,binding signal,[13],"1.44 fold enrichment (6-mer frequency, TF over GST control)"
same,binding signal,[14],"1.33 fold enrichment (6-mer frequency, TF over GST control)"
same,binding signal,[15],"1.45 fold enrichment (6-mer frequency, TF over GST control)"
same,binding signal,[16],"1.37 fold enrichment (6-mer frequency, TF over GST control)"
same,binding signal,[17],"1.49 fold enrichment (6-mer frequency, TF over GST control)"
same,binding signal,[18],"1.42 fold enrichment (6-mer frequency, TF over GST control)"
same,binding signal,[19],"1.48 fold enrichment (6-mer frequency, TF over GST control)"
